Consider 18 compounds from PubChem BioAssay (NCI).

This is part of a sample that, as a whole, favours compounds with a hit. Of some 79,000 tested, about 15% had one in any assay. Unmarked numbers belong to inactive results. The source made the active and inactive calls. Cut-off read from the data, not from the text of the source: active = growth inhibition above about 70%; inactive = the rest.

The nature of this assay: NCI Yeast Anticancer Drug Screen. Data for the mec2-1 strain (AID 157). The note with it: S. cerevisiae mec2-1 strain, at 50.0 µM (retest, dose inferred, filed as 5.0), stronger effect = higher value. The procedure, abridged: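 Readout is yeast growth inhibition, normalised to vehicle-treated controls, in the mec2-1 strain exposed to compound.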
Consider `CCOC(=O)c1cnc2cc3cccccc3n2c1=O`, for which the growth inhibition was 41%.
Under `C(=N\NC1=NCCN1)/c1ccc(-c2cn3cc(/C=N/NC4=NCCN4)ccc3n2)cc1` stands 99% (active); under `CC(CN(C)C)C(/C=C/c1ccc(F)cc1)=N\Nc1ccccc1` (stereo not drawn), 1%.
`O=C1C(Sc2ccc3ccccc3c2)=C(Sc2ccc3ccccc3c2)C(=O)c2ccccc21`: the growth inhibition was 94% (active).
For `CC(O)c1cccnc1` (stereo not drawn), the growth inhibition is 1%.
As for `Cc1cccc2nc3nc(Cl)c(Cl)nc3n12`, the growth inhibition is 82% (active).
Then `CSc1cc2c(cc1N)Cc1cc(F)ccc1-2`, with 78% (active); and `CC(C)C1=CC23CCC4C(C)(C(=O)O)CCCC4(C)C2CC1c1c(O)ccc(O)c13` (stereo not drawn), with 100% (active).
For `C=CCNC(=S)N/N=C(\CCC)c1ccccn1`, the growth inhibition is 96% (active).
On to `C#CC(C)(C)OC(C)=O`, for which the growth inhibition was 0%.
Then `Cc1cc(N2C(=O)CSC2=S)c([N+](=O)[O-])cc1C`, with 100% (active); and `Cc1[nH]c(=O)[nH]c(=O)c1CN(C)Cc1cc(Cl)cc(Cl)c1O`, with 55%; and `CCCCC(CC)C(O)C(=O)O` (stereo not drawn), with 27%.
Then `CCOCCOc1ccc(OCCOCC)cc1`, with -13%; and `O=C(O)c1ccc(C(=O)c2ccccc2C(=O)O)cc1`, with -2%.
Then `CCCCCCCCCCCCCCNC(=O)CCC(NC(=O)c1ccc(N(C)Cc2cnc3nc(N)nc(N)c3n2)cc1)C(=O)NCCCCCCCCCCCCCC` (stereo not drawn), with 96% (active); and `C=C1C(=O)C23OC2C1CCC(=O)C1(C)CC[C@H](OC(C)=O)C(C)(C)[C@H]1CC3O` (stereo partly drawn), with 31%.
For `CCCCCCCCCCC(NC(C)=O)(C(=O)OCC)C(=O)OCC`, the growth inhibition was 99% (active).
